In the library only some 2.8% were active in any assay of this set; here they are far more common.
TGFb SMAD3 inh = qHTS for Inhibitors of TGF-b; HepG2 CAGA-GFP TGF-b/SMAD3 reporter, GFP fluorescence, 18 h; TGF-beta stimulated, 500 pg/mL final; Potency, µM (doses to about 46.1 µM), inactives show at the top dose activity, negative = inhibition, actives largely listed as inhibitors; hit rate 1.2% among 410,000; further: on the % scale 0 is the no-effect control and ±100 the full control effect; nearly all actives have a fitted effect of over 65% in size
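HEPG2 CAGA-GFP reporter cells (1000/well, DMEM with 1% FBS) received compounds, then recombinant TGF-beta at 500 pg/mL final for 18 hours at 37 degrees C. Per-cell GFP summed per well was normalised to unstimulated and stimulated DMSO controls before curve fitting.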
ATXN2 expr inh = Primary qHTS for Inhibitors of ATXN expression. HEK-293 ATXN2-luciferase reporter, luminescence, 24 h. Potency, µM (top dose mostly 57 µM), without a hit: at the top dose activity change, negative = inhibition, actives largely listed as inhibitors. hit rate 0.72% among 360,000; further: on the % scale 0 is the no-effect control and ±100 the full control effect; nearly all actives have a fitted effect of over 55% in size
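qHTS (up to 57 uM final) was run with 24 h compound exposure of reporter cells at 37 °C. Each well was multiplexed: SteadyGlo luminescence measured ATXN2-luciferase expression after a fluorogenic Gly-Phe-AFC viability readout (25 uM final).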
HttQ103 aggreg = qHTS Multiplex Assay to Identify Dual Action Probes in a Cell Model of Huntington: Aggregate Formation (GFP); PC12 HttQ103-GFP aggregates, Acumen cytometry, 40 h; hit rate 1.1% among 220,000; Potency, µM (titrated, usually from 46.1 µM), for the others: top-dose activity change, negative = inhibition, actives largely listed as inhibitors; further: on the % scale 0 is the no-effect control and ±100 the full control effect; nearly all actives have a fitted effect of over 60% in size
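Quantitative HTS on tebufenozide-induced (100 nM) PC12 cells stably expressing polyQ103 Huntingtin exon 1–GFP. Reduction of bright GFP aggregates, detected by laser scanning cytometry after lysis, identified actives across the titration.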
HepG2 tox = qHTS for Inhibitors of TGF-b: Cytotox Counterscreen. AID 588856, 2011. hit rate 0.76% among 410,000. HepG2 CAGA-GFP viability, ATP luminescence, 18 h. Potency, µM (series often up to 46.1 µM), inactives show at the top dose activity change, negative = cytotoxicity, actives largely listed as cytotoxic
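CellTiter-Glo luminescence gave cytotoxicity after 18 hours at 37 degrees C. The cells were HepG2 CAGA-GFP in 1% FBS DMEM, stimulated with 500 pg/mL TGF-beta after compound addition. %Activity was normalised to no-cell wells (complete cell-killing) and DMSO (no toxicity), and curves were fitted and classified.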
HTT cytoprotect = qHTS Multiplex Assay to Identify Dual Action Probes in a Cell Model of Huntington: Cytoprotection (ATP); Potency, µM (titrated, usually from 56.4 µM), for inactives: cytoprotection (ATP increase), hits mostly activators; hit rate 0.14% among 230,000; PC12 HTT-Q103 induced, cytoprotection, ATP luminescence, 40 h; further: % of control where 0% means no effect; nearly all actives have a fitted effect of over 45% in size
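Huntington model: PC12 line, ecdysone-inducible HTTQ103 exon1–GFP, tebufenozide 100 nM. Test articles in a dose series. Endpoint luminescence from cellular ATP.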
S2 tox = Viability Counterscreen for Primary qHTS for Inhibitors of ATXN expression; S2 cells (HEK-293 line with an ATXN2-luciferase reporter) viability, CellTiter-Fluor protease fluorescence, 24 h; Potency, µM (doses to about 56.7 µM), most hits filed as cytotoxic; hit rate 0.49% among 400,000; AID 651635, 2014; further: nearly all actives have a fitted effect of over 40% in size
* marks the source's active call; other numbers are inactive results; ! = a repeat was not active; [ ] = dose if it differs, or a comment. The call rests on the fitted dose curve; in most records, active means well fitted curve in the direction sought with a large enough effect; inconclusive means small, poorly fitted or top-dose-only effect, or another doubt; inactive means no such curve, though single readings can be large; an effect the other way counts as inactive or inconclusive. Potency means the concentration at half of the fitted maximal effect.

How did CC(C)(C)n1ncc2c(=O)n(Cc3ccccc3-c3ccccc3)cnc21 do in these assays?
TGFb SMAD3 inh: -29%; HepG2 tox: -16%

What do the screens show for `CCOC(=O)N1CCN(C(=O)c2ccc(CS(=O)(=O)c3c(Cl)cccc3Cl)o2)CC1`?
TGFb SMAD3 inh: 2%; ATXN2 expr inh: -5%; HttQ103 aggreg: 0.0009µM*; HepG2 tox: 1%; S2 tox: inactive

How did COCC(=O)Nc1cc(C(=O)N2CC3CCCC2C3)c2c(c1)nc(-c1ccncc1)n2C (stereo unspecified) do in these assays?
S2 tox: inactive

Results for Cc1nnc(NC(=O)c2nc(S(=O)(=O)Cc3ccccc3C)ncc2Cl)s1 ?
TGFb SMAD3 inh: inconclusive; ATXN2 expr inh: inconclusive; HepG2 tox: -104%; S2 tox: inconclusive

Results for N#Cc1c(N)nc2c(c1-c1cccc(O)c1)CCCCCC2 ?
TGFb SMAD3 inh: inconclusive; ATXN2 expr inh: inconclusive; HttQ103 aggreg: -10%; HepG2 tox: -30%; HTT cytoprotect: -51%; S2 tox: inconclusive

How did CCOCc1cc(CN2CCN(c3cccc(Cl)c3)CC2)c(O)c2ncccc12 do in these assays?
TGFb SMAD3 inh: 2µM*; HepG2 tox: -22%

How did OC(CN1CCCCC1)c1cc(-c2ccccc2)on1 (stereo unspecified) do in these assays?
S2 tox: inactive

What do the screens show for `CC(C)Cn1[nH]c2c3c(ccc2c1=O)C(=O)c1ccccc1C3=O`?
TGFb SMAD3 inh: inconclusive; ATXN2 expr inh: -11%; HttQ103 aggreg: 22µM*; HepG2 tox: -27%; HTT cytoprotect: -70%; S2 tox: inactive

How did Cc1cccnc1NC(=O)c1ccc([N+](=O)[O-])o1 do in these assays?
TGFb SMAD3 inh: inconclusive; ATXN2 expr inh: 6%; HttQ103 aggreg: inconclusive; HepG2 tox: -2%; HTT cytoprotect: 23%[10 µM]; S2 tox: inconclusive

Results for CCCOc1ccc(C(=O)Nc2cc(-c3nc4ccccc4[nH]3)ccc2C)cc1 ?
TGFb SMAD3 inh: -7%; ATXN2 expr inh: -3%; HepG2 tox: -1%; S2 tox: inconclusive

How did COc1ccc(CNc2ncnc3ccc(-c4c(C)noc4C)cc23)c(OC)c1 do in these assays?
HTT cytoprotect: -60%

How did COC(=O)C1=C[C@@H](C(=O)OC)[C@@H]2C3=C(C(=O)[C@@]2(C)NC(=O)c2ccccc2)[C@H](C)[C@@H]2C(=O)N(Cc4ccccc4)C(=O)[C@@H]2[C@@H]3C1 do in these assays?
TGFb SMAD3 inh: -8%; HepG2 tox: -2%

What do the screens show for `CCOc1ccc(NC(=O)c2ccc3c(=O)n4c(nc3c2)CCCCC4)cc1`?
TGFb SMAD3 inh: 6%; ATXN2 expr inh: -7%; HepG2 tox: 8.9µM*!; S2 tox: inactive

Results for O=C(c1ccccc1)c1ccc(OCCCN2CCCC2)cc1 ?
TGFb SMAD3 inh: 2%; ATXN2 expr inh: 14%; HttQ103 aggreg: -11%; HepG2 tox: 16µM*; HTT cytoprotect: 0%[0.074 µM]; S2 tox: inactive

How did O=C1C(SCCO)=C(SCCO)C(=O)c2ccccc21 do in these assays?
TGFb SMAD3 inh: 3.2µM*; ATXN2 expr inh: inconclusive; HepG2 tox: 7.1µM*!; HTT cytoprotect: -102%

Results for CC(C)CC(CSc1ccc(Br)cc1)N1CCN(CC(C)C)CCC1=O (stereo unspecified) ?
TGFb SMAD3 inh: inconclusive; HepG2 tox: -35%

How did Cc1ccc(NC(=O)Cn2c(/C=C/c3ccccc3)nc3ccccc32)cc1C do in these assays?
TGFb SMAD3 inh: -1%; ATXN2 expr inh: -20%; HttQ103 aggreg: 0%; HepG2 tox: -29%; HTT cytoprotect: 18%[10 µM]; S2 tox: inactive

Results for Cc1cc(-c2ccc(N3CCOCC3)cc2)nc2ccccc12 ?
TGFb SMAD3 inh: 6%; ATXN2 expr inh: 76%; HttQ103 aggreg: 11%; HepG2 tox: -13%; HTT cytoprotect: -14%[10 µM]; S2 tox: inactive

Results for CCOc1ccc(NC(=O)COC(=O)c2ccccc2OCC(=O)N(C)C)cc1 ?
TGFb SMAD3 inh: 0%; HepG2 tox: -3%

What do the screens show for `CC(C)CC(=O)NC(Nc1ccc([N+](=O)[O-])cc1)C(Cl)(Cl)Cl` (stereo unspecified)?
TGFb SMAD3 inh: 16µM*; ATXN2 expr inh: -6%; HttQ103 aggreg: inconclusive; HepG2 tox: -48%; HTT cytoprotect: 14%[10 µM]; S2 tox: inactive

How did N#Cc1ccc(C(=O)Nc2ccc3c(c2)N(C2CCCC2)C(=O)c2ccccc2S3)cc1 do in these assays?
TGFb SMAD3 inh: 5.6µM*; ATXN2 expr inh: -1%; HepG2 tox: -8%; S2 tox: inactive

How did Cc1ccc(C)n1-c1nnc(N2CCCC(C(=O)Nc3ccc(C(C)C)cc3)C2)s1 (stereo unspecified) do in these assays?
TGFb SMAD3 inh: 7.9µM*; ATXN2 expr inh: -11%; HepG2 tox: -50%; S2 tox: inactive

What do the screens show for `CC1CCCCN1CCCNC(=O)c1ccc2c(c1)sc1nc(-c3ccc(F)cc3)cn12` (stereo unspecified)?
TGFb SMAD3 inh: inconclusive; ATXN2 expr inh: 14µM*; HepG2 tox: 13µM*; S2 tox: 32µM*

Results for CCN(CC)CCCNc1nc2ccccc2c2[nH]c3ccc(OC)cc3c12 ?
TGFb SMAD3 inh: inconclusive; ATXN2 expr inh: inconclusive; HepG2 tox: -112%; S2 tox: 6µM*

What do the screens show for `CCn1c(=N)n(CCOc2ccc(Br)cc2)c2ccccc21`?
TGFb SMAD3 inh: 8.9µM*; HepG2 tox: -99%

Results for O=CN/C=C/c1cc(F)cc(F)c1F ?
HTT cytoprotect: 16%

How did CC(=O)Nc1ccc2c(c1)Cc1c-2cc(Cl)c(NC(C)=O)c1Cl do in these assays?
TGFb SMAD3 inh: 20%; ATXN2 expr inh: 6%; HepG2 tox: 7%; S2 tox: inconclusive

How did FC(F)(F)c1ccccc1Cc1c(-c2ccc(Cl)cc2)nc2ccc(Br)cn12 do in these assays?
TGFb SMAD3 inh: inconclusive; ATXN2 expr inh: 12%; HepG2 tox: -15%; S2 tox: inconclusive

High-throughput results: PubChem, National Center for Advancing Translational Sciences (NCATS)
